An excerpt weighted towards active compounds, which were near 12% of everything screened.
WT yeast gro inh – growth inhibition of WT yeast, mitochondrial fusion screen; mitochondrial fusion phenotypic screen, WT strain; inhibition, % at 10 µM; actives 2.1% (n = 190,000); in the data active = inhibition above about 58%; tested in S. cerevisiae
Lmaj promast – reduces viability of Leishmania major promastigotes; resazurin fluorescence viability; inhibition, % at 10 µM; actives 9% (n = 200,000); AID 1063; in the data active = inhibition above about 50%;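 also: promastigotes grown with compound for 44 hours at 28 °C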
ROMK mod – human ROMK K+ channel modulation, primary screen. AID 1918. Tet-inducible ROMK, thallium flux fluorescence; actives lie on both sides. B-score at 10 µM. P48048. actives 2% (n = 130,000);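 active = signal ratio slope over the read window, or its plate-corrected B-score, at least 3 SD from the plate mean, either direction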;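 also: B-score of the F/F0 ratio slope over 7 to 12 s after thallium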
Calpain2 inh – calpain II (pig) inhibition; purified calpain II, fluorogenic peptide substrate, 30 min; inhibition, % at 16 µM; actives 0.37% (n = 220,000);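 active = inhibition above about 50%, limit read from the data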
Cl transport mod – KCC2 (human) Cl- transport modulation; Q9H2X9; KCC2 cells, thallium flux FluoZin-2 fluorescence; B-score of Tl+ flux slope (higher = more flux/activation; lower = inhibition) at 10 µM; AID 1456; actives 2.2% (n = 190,000);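 active = thallium flux slope and its plate-corrected score both differing from the plate sample mean at a set confidence after two filtering rounds, in either direction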;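 also: slope of fluorescence scaled to starting intensity during 10 to 20 s after thallium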
Target sequence (Q9H2X9 whole entry, looked up): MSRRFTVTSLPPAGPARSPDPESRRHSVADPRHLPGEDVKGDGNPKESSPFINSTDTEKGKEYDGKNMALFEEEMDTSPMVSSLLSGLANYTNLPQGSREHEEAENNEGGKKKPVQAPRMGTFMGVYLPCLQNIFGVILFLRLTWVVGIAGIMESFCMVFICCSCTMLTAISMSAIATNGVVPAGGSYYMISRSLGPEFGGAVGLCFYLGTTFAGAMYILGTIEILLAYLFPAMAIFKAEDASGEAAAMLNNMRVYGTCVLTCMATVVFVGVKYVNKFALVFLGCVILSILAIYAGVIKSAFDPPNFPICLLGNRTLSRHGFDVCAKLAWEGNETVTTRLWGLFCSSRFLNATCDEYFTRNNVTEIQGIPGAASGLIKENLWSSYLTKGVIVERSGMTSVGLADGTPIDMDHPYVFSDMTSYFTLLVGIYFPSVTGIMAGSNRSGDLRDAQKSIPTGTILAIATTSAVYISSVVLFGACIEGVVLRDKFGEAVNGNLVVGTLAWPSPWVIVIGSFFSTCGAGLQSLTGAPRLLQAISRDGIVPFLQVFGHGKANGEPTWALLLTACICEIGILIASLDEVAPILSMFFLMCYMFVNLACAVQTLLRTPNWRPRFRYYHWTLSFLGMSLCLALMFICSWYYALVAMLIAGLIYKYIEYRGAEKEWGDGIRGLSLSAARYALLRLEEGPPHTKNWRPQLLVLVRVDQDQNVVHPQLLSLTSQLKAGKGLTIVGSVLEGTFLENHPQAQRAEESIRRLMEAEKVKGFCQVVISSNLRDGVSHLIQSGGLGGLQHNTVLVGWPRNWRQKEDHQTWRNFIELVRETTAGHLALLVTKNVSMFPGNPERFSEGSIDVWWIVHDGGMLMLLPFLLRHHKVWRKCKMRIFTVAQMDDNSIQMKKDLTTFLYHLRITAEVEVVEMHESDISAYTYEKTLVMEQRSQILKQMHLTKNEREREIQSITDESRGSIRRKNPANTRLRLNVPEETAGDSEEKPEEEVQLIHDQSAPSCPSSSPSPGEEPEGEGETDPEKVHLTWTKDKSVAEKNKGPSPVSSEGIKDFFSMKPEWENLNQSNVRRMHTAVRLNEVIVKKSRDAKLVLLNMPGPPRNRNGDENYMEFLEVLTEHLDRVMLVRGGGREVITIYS
KCC2 secondary – confirmation of human KCC2 transport modulators. shares compounds with Cl transport mod. HEK293-KCC2, thallium flux, FluoZin2 fluorescence; hits give high values. normalised thallium flux (F/F0 slope) at 10 µM. actives 15% (n = 3,700);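 active = thallium flux slope above the same plate's solvent-only control mean plus 3 SD; inconclusive = the two replicate wells disagree; inactive = no significant difference from solvent-only control wells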
KCC2 bumet counter – bumetanide-insensitive thallium flux in KCC2 cells with ouabain, counter-screen; HEK293-KCC2 + bumetanide/ouabain, thallium flux FluoZin2; hits give high values; AID 1714; shares compounds with Cl transport mod; normalized thallium flux at 10 µM; actives 49% (n = 3,700);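 active = thallium entry rate above the same plate's blocked-transporter control wells by more than 3 SD; inconclusive = the two repeat wells disagree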;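 also: raw slope of fluorescence over initial fluorescence between 10 and 20 s after thallium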
KCC2 sec2 – confirmation of human KCC2 transport modulators; HEK293-KCC2, thallium flux FluoZin2 fluorescence; actives lie on both sides; F/F0 rise rate, 10–20 s post-thallium; actives 23% (n = 3,700); normalized thallium flux at 10 µM; shares compounds with Cl transport mod;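 active = thallium flux slope more than 3 SD above or below the plate's solvent-only control mean, mostly below; inconclusive = the two repeat wells disagreed; inactive = no significant shift from solvent-only controls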
HEK293 Tl flux – parental HEK flux effect, counter-screen; shares compounds with Cl transport mod; HEK293 parental cells, thallium flux FluoZin2, ouabain; baseline-ratio fluorescence slope, 10–20 s after thallium; thallium flux rate (normalised fluorescence) at 10 µM; actives 46% (n = 3,700); AID 1716;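 active = thallium flux rate significantly above the same plate's solvent-only control wells, beyond their mean plus 3 SD; inconclusive = the two replicate wells gave conflicting results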
KCC2 ouabain – modulates human KCC2 on retest with ouabain; shares compounds with Cl transport mod; HEK293-KCC2, thallium flux FluoZin2 fluorescence; bidirectional: low = inhibitor, high = activator; raw Tl+ flux slope (below DMSO = inhibition, above = activation) at 10 µM; actives 48% (n = 3,700); AID 1717;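 active = thallium flux slope beyond 3 SD from same-plate DMSO control mean in most replicates, usually higher, sometimes lower; inconclusive = repeat tests gave conflicting results; inactive = no significant difference from controls in most replicates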;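 also: slope of initial-normalized fluorescence between seconds 10 and 20 after thallium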
HEK counter2 – parental HEK flux effect, counter-screen 2 | thallium flux slope at 10 µM | HEK293 parental, thallium flux FluoZin-2 fluorescence slope | actives 33% (n = 3,700) | shares compounds with Cl transport mod;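 active = thallium flux slope above the same plate's solvent-control mean plus 3 SD in both duplicate wells; inconclusive = duplicate wells that disagreed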;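 also: run without ouabain in cells lacking the KCC2 cotransporter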
Each line names hits and unclear results; the compound was inactive in the other large screens (follow-up assays come after a bar, where shown).

CC(=O)NC1(c2ccccc2)CCN(c2nc(C)cc(C)n2)CC1	none
CCC(c1nnnn1C(C)(C)CC)N(CCCO)Cc1cc2cc(C)cc(C)c2[nH]c1=O (configuration not stated)	none (no result: ROMK mod)
NS(=O)(=O)c1cccc(NC(=O)COC(=O)C2CCCCC2)c1	none
Cc1ccc(-c2c[nH]c(=S)n2-c2ccccc2)cc1	Cl transport mod 7.28 | KCC2 secondary inactive | KCC2 bumet counter 0.0226 | KCC2 sec2 inactive | HEK293 Tl flux inconclusive | KCC2 ouabain inconclusive | HEK counter2 inconclusive
COc1cc(C2C(C#N)=C(C)NC3=C2C(=O)CC(C)(C)C3)ccc1OCCO (configuration not stated)	none (no result: Cl transport mod)
CN1/C(=C/C(=O)C2CCC2)Sc2ccccc21	Cl transport mod -4.56 (no result: ROMK mod) | KCC2 secondary inactive | KCC2 bumet counter inactive | KCC2 sec2 0.0216 | HEK293 Tl flux inactive | KCC2 ouabain 0.0139 | HEK counter2 inactive
COCCN1C(=O)/C(=C/c2ccc(OCc3ccc(C(=O)O)cc3)c(OC)c2)SC1=Nc1ccccc1	WT yeast gro inh 58.9, Cl transport mod -5.7 | KCC2 secondary inactive | KCC2 bumet counter inactive | KCC2 sec2 0.0221 | HEK293 Tl flux inactive | KCC2 ouabain 0.0131 | HEK counter2 inactive
CCOC(=O)C1(CCCc2ccccc2)CCN(Cc2cnc(C)s2)CC1	Lmaj promast 77.4, Cl transport mod -4.91 | KCC2 secondary inconclusive | KCC2 bumet counter inactive | KCC2 sec2 inconclusive | HEK293 Tl flux inactive | KCC2 ouabain inactive | HEK counter2 inactive
CC(=O)c1c(O)c2ccccc2n(C)c1=O	none
Cc1ccc(-c2n[nH]c(=S)n2/N=C/c2cccn2C)cc1	Cl transport mod 5.2 (no result: ROMK mod) | KCC2 secondary inactive | KCC2 bumet counter 0.031 | KCC2 sec2 inactive | HEK293 Tl flux 0.0093 | KCC2 ouabain inactive | HEK counter2 0.011
O=C(COc1ccccc1/C=C1\SC(=O)NC1=O)Nc1ccc(F)cc1	Cl transport mod -3.1 | KCC2 secondary inactive | KCC2 bumet counter inactive | KCC2 sec2 inactive | HEK293 Tl flux inactive | KCC2 ouabain 0.013 | HEK counter2 inactive
O=C(O)C1=C[C@H](c2csc3ccccc23)C[C@H](OCc2ccc(CO)cc2)O1	none (no result: ROMK mod)
Cc1ccc2c(c1)C1CN(C)CCC1N2C(=S)NC(=O)c1ccc(Cl)cc1Cl (configuration not stated)	Cl transport mod 61 (no result: WT yeast gro inh, Lmaj promast, ROMK mod) | KCC2 secondary 0.023 | KCC2 bumet counter 0.11 | KCC2 sec2 inactive | HEK293 Tl flux 0.032 | KCC2 ouabain 0.061 | HEK counter2 0.013
c1cnc2nc(-c3ccc4c(c3)OCO4)cn2c1	none
O=C(NCc1ccc(Cl)cc1)c1ccccc1CCc1ccccc1	none
O=C(CC1C(=O)NCCN1C/C=C/c1ccccc1)NCCCC1CCCC1 (configuration not stated)	none
O=[N+]([O-])c1ccc(/C=N/NC(=S)Nc2ccccc2)o1	Lmaj promast 50.4, Cl transport mod 5.36 (no result: ROMK mod) | KCC2 secondary 0.013 | KCC2 bumet counter 0.026 | KCC2 sec2 inactive | HEK293 Tl flux 0.0139 | KCC2 ouabain 0.0276 | HEK counter2 0.0111
CCOC(=O)c1cc[n+](CC(=O)c2ccc(F)cc2)cc1	none (no result: ROMK mod)
COC(=O)c1ccc(C2c3c(oc4ccccc4c3=O)C(=O)N2CCCN2CCOCC2)cc1 (configuration not stated)	Cl transport mod -4.5 (no result: ROMK mod) | KCC2 secondary inactive | KCC2 bumet counter 0.0061 | KCC2 sec2 inactive | HEK293 Tl flux inactive | KCC2 ouabain inactive | HEK counter2 inactive
COc1ccc(N(C(C)C(=O)N2CCC(Cc3ccccc3)CC2)S(C)(=O)=O)cc1 (configuration not stated)	Cl transport mod -3.62 | KCC2 secondary inconclusive | KCC2 bumet counter inactive | KCC2 sec2 inactive | HEK293 Tl flux inactive | KCC2 ouabain 0.0152 | HEK counter2 inactive
CCN1CCCC1Cn1cnc2c([nH]c3ccc(OC)cc32)c1=O (configuration not stated)	none (no result: WT yeast gro inh, Lmaj promast, ROMK mod)
c1coc(CNc2c3c(nc4ncnn24)CCCC3)c1	Cl transport mod 4.99 (no result: ROMK mod) | KCC2 secondary inactive | KCC2 bumet counter inactive | KCC2 sec2 inactive | HEK293 Tl flux inactive | KCC2 ouabain inactive | HEK counter2 inactive
CCOc1cc(N2CCOCC2)c(OCC)cc1NC(=O)COc1ncnc2ccccc12	none (no result: Cl transport mod)
CC(Oc1ccc(Cl)cc1Cl)C(=O)NN=C1CCN(C)CC1 (configuration not stated)	none (no result: ROMK mod)
C=C1c2cc3c(cc2NC(=S)N1Cc1ccccc1)OCO3	Cl transport mod 53.2 (no result: WT yeast gro inh, Lmaj promast, ROMK mod) | KCC2 secondary 0.0157 | KCC2 bumet counter 0.0989 | KCC2 sec2 inactive | HEK293 Tl flux 0.0353 | KCC2 ouabain 0.0473 | HEK counter2 0.0159
Cc1cc(SCC(=O)OCC(=O)NCC2CCCO2)c(C)cc1Br (configuration not stated)	none
NC(=O)N/N=C\c1cc(Br)ccc1O	none
CCOC(=O)c1sc(-c2ccc(C(F)(F)F)cc2)nc1O	none (no result: WT yeast gro inh, Lmaj promast, ROMK mod)
O=C(CCC1CCCC1)Nc1cccc(Cc2ccncc2)c1	none
O=C(O)/C=C/c1ccccc1Oc1ccc(Cl)cc1Cl	Cl transport mod -6.6 | KCC2 secondary inactive | KCC2 bumet counter 0.006 | KCC2 sec2 0.021 | HEK293 Tl flux inactive | KCC2 ouabain inconclusive | HEK counter2 inactive
Cc1ccc(C(=O)CCC2CCCCC2=O)cc1 (configuration not stated)	none (no result: Cl transport mod) | KCC2 secondary inactive | KCC2 bumet counter 0.012 | KCC2 sec2 inactive | HEK293 Tl flux inactive | KCC2 ouabain inconclusive | HEK counter2 inactive
CCc1ccccc1NC(=O)/C(C#N)=C\c1ccc(Sc2ccccc2)o1	none (no result: ROMK mod)
CN1CCN(C(=O)C2(NC(=O)Nc3ccccc3Cl)CCCCC2)CC1	none
CCc1ccc2c(c1)C(=O)C(=O)N2CC(=O)Nc1ccc(NC(=O)c2ccccn2)cc1	none
CCOc1cccc(-c2nnc3sc(COc4ccc(Cl)cc4)nn23)c1	Cl transport mod -3.6 (no result: ROMK mod) | KCC2 secondary inactive | KCC2 bumet counter inactive | KCC2 sec2 inactive | HEK293 Tl flux inactive | KCC2 ouabain inactive | HEK counter2 inactive
